Measured values from PMC5540273 (PLoS ONE, 2017).

How the values were obtained:
Conditions in all cases: concentration: 1 μM, replicates: in singlicate; n = 1
MAST1 = system: MAST1
MEK1 = system: T1, MEK1
T1 construct: gene MAP2K1

MEK2 = system: T2, MEK2
T2 construct: gene MAP2K2

MEK3 = system: T3, MEK3
T3 construct: gene MAP2K3

MEK4 = system: T4, MEK4
T4 construct: gene MAP2K4

MEK5 = system: T5, MEK5
T5 construct: gene MAP2K5

MEK6 = system: T6, MEK6
T6 construct: gene MAP2K6

MELK = system: MELK
MERTK = system: MERTK
MET = system: MET
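Further: KINOMEscan kinase panel screen.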

Row | Compound | %Inh (MAST1) [%] | %Inh (MEK1) [%] | %Inh (MEK2) [%] | %Inh (MEK3) [%] | %Inh (MEK4) [%] | %Inh (MEK5) [%] | %Inh (MEK6) [%] | %Inh (MELK) [%] | %Inh (MERTK) [%] | %Inh (MET) [%]
1 | CC(=O)c1cccc(NC(=O)NC2CCN(c3ccnc(Nc4ccc(F)cc4)n3)C2)c1 (centres unmarked) [GSK1379710] | 30 | 6 | 16 | 9 | 57 | 34 | 9 | 12 | 40 | 0
2 | Cc1ccc(NC(=O)Nc2ccc(Cl)cc2)cc1-c1ccc(C(=O)Nc2ccncc2)cc1 [GSK1398472] | 0 | 0 | 0 | 0 | 26 | 11 | 0 | 0 | 0 | 0
3 | COc1ccc(Nc2nccc(N3CCC(NC(=O)C(C)c4ccc(Cl)cc4)C3)n2)cc1 (centres unmarked) [GSK1379735] | 0 | 0 | 0 | 0 | 20 | 13 | 0 | 7 | 33 | 0
4 | Fc1ccc(-c2nc[nH]c2-c2ccncc2)cc1 [SB-217360] | 0 | 36 | 58 | 32 | 6 | 66 | 0 | 0 | 19 | 0
5 | COc1nccc(-c2c(-c3ccc(F)cc3)ncn2CCCN2CCOCC2)n1 [SB-282852] | 20 | 0 | 25 | 31 | 23 | 7 | 0 | 0 | 19 | 0
6 | CNc1nc(-c2ccc3c(N)n[nH]c3c2)cc(N2C[C@@H](C(=O)NC3CCCCC3)OC[C@H]2C)n1 [GSK2375584] | 0 | 8 | 11 | 0 | 11 | 14 | 0 | 57 | 2 | 0
7 | COc1ccc(CSc2nnc(-c3ccc4c(c3)CCO4)o2)cc1 | 7 | 0 | 0 | 0 | 0 | 1 | 0 | 0 | 0 | 0
8 | CSc1ccc(-c2nc3n(c2-c2ccncc2)CCC3)cc1 [SKF-105561] | 16 | 1 | 25 | 18 | 0 | 22 | 0 | 18 | 0 | 0
9 | CC(C)c1cc(-c2ccc3c(N)n[nH]c3c2)nc(N)n1 [GSK2250882] | 0 | 0 | 0 | 0 | 8 | 29 | 5 | 15 | 21 | 0
10 | COc1ccc(CSc2nnc(-c3ccc4nccn4c3)o2)cc1C(F)(F)F | 0 | 13 | 21 | 43 | 51 | 0 | 0 | 16 | 5 | 2
11 | Nc1ncnc2occ(-c3ccc4c(c3)CCN4C(=O)Cc3cc(F)ccc3F)c12 [GSK2645446] | 0 | 0 | 0 | 0 | 2 | 92.3 | 0 | 3 | 34 | 0
12 | Cc1ccc(NC(=O)Nc2ccc(Cl)c(C(F)(F)F)c2)cc1-c1ccc(C(=O)Nc2ccncc2)cc1 [GSK1398470] | 0 | 0 | 0 | 0 | 24 | 29 | 0 | 13 | 0 | 13
13 | c1ccc(-c2ccnc3[nH]ccc23)cc1 [SB-693578] | 44 | 49 | 29 | 10 | 28 | 45 | 0 | 0 | 15 | 0
14 | CN1c2ccc(-c3ccc(C(N)=O)cc3)cc2-c2[nH]ncc2S1(=O)=O | 0 | 41 | 17 | 16 | 0 | 24 | 0 | 10 | 46 | 14
15 | Cc1ccc(NC(=O)Nc2ccccc2)cc1-c1ccc(C(=O)Nc2ccncc2)cc1 [GSK1398471] | 0 | 0 | 0 | 0 | 23 | 4 | 8 | 11 | 40 | 4
16 | Cn1cnc2c(N)ncnc21 [SKF-97623] | 44 | 0 | 0 | 13 | 0 | 23 | 0 | 0 | 16 | 2

Row | Compound | %Inh (MAST1) [%] | %Inh (MEK1) [%] | %Inh (MEK2) [%] | %Inh (MEK3) [%] | %Inh (MEK4) [%] | %Inh (MEK5) [%] | %Inh (MEK6) [%] | %Inh (MELK) [%] | %Inh (MERTK) [%] | %Inh (MET) [%]
17 | COc1cccc(CNC(=O)NC2CCN(c3ccnc(Nc4ccc(F)cc4)n3)C2)c1 (centres unmarked) [GSK1379723] | 6 | 10 | 0 | 0 | 36 | 53 | 0 | 0 | 26 | 0
18 | CC(=O)c1c(C)c2cnc(Nc3ccc(N4CCNCC4)cn3)nc2n(C2CCCC2)c1=O | 0 | 0 | 0 | 0 | 0 | 1 | 0 | 5 | 0 | 0
19 | Cc1c(Cn2c(C)c(C)n3c(=O)cc(N4CCOCC4)nc23)cccc1C(F)(F)F [GSK2328680] | 0 | 0 | 0 | 0 | 0 | 0 | 0 | 1 | 0 | 0
20 | COC(=O)c1cccc(NC(=O)NC2CCN(c3ccnc(Nc4ccc(F)cc4)n3)C2)c1 (centres unmarked) [GSK1379725] | 0 | 0 | 0 | 0 | 36 | 12 | 0 | 0 | 2 | 0
21 | Cc1cnc(N)c(/C=C/c2cncc(C(=O)NCCc3ccc(Cl)cc3Cl)c2)c1.Cl [GSK190937] | 5 | 0 | 0 | 0 | 34 | 41 | 0 | 2 | 29 | 0
22 | O=C(Nc1n[nH]c2cc(-c3ccsc3)ccc12)C1CC1 [SB-732932] | 36 | 11 | 16 | 17 | 18 | 50 | 0 | 0 | 14 | 0
23 | CCn1c(-c2c(N)noc2C)nc2cnccc21 [SB-737856] | 0 | 0 | 2 | 0 | 0 | 32 | 70 | 0 | 1 | 0
24 | COc1ccc2cc(-c3nc(-c4ccccc4C(C)C)[nH]c3-c3ccncc3)ccc2c1 [SB-660566] | 2 | 0 | 0 | 0 | 65 | 11 | 45 | 26 | 33 | 0
25 | COC(=O)C(NC(=O)NC1CCN(c2ccnc(Nc3ccc(F)cc3)n2)C1)c1ccccc1 (centres unmarked) [GSK1379712] | 0 | 19 | 0 | 0 | 16 | 86 | 0 | 20 | 0 | 0
26 | Cc1c(Cn2c3ccccc3n3c(=O)cc(N4CCOCC4)nc23)cccc1C(F)(F)F [GSK2306394] | 0 | 0 | 0 | 0 | 17 | 59 | 0 | 66 | 33 | 0
27 | COc1cccc(C2=C(Nc3cc(Cl)c(O)c(Cl)c3)C(=O)NC2=O)c1 [SB-390767] | 1 | 0 | 0 | 0 | 0 | 17 | 0 | 17 | 0 | 0
28 | COc1cc2ncnc(Nc3cccc(Br)c3)c2cc1OC.Cl [GI230329] | 20 | 0 | 0 | 0 | 20 | 86 | 0 | 0 | 45 | 0
29 | COc1ccc(CSc2nnc(-c3ccc4ncsc4c3)o2)cc1C(F)(F)F | 0 | 0 | 9 | 9 | 0 | 0 | 24 | 0 | 16 | 0
30 | COc1ccc(Nc2nccc(N3CCC(NC(=O)c4cc5ccccc5s4)C3)n2)cc1 (centres unmarked) [GSK1379738] | 0 | 0 | 0 | 0 | 23 | 10 | 0 | 0 | 0 | 0
31 | CCn1c(-c2ccccc2)nc2cnccc21 [SB-733416] | 0 | 0 | 0 | 0 | 25 | 37 | 0 | 0 | 24 | 0
32 | Cc1ccc(NC(=O)c2ccc(Cl)cc2)cc1-c1ccc(C(=O)Nc2ccncc2)cc1 [GSK1398467] | 0 | 0 | 0 | 0 | 3 | 0 | 0 | 0 | 18 | 0
